# Screens (PubChem BioAssay)
# Gli-Sufu antag = Gli-Sufu pathway antagonists, primary screen, luciferase luminescence, Sufu-KO-LIGHT cells, uHTS; Sufu-KO-LIGHT fibroblasts, Gli luciferase reporter luminescence; inhibition, % at 5 µM; 340,000 compounds, 0.74% hits; AID 588413, 2011;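 active = inhibition above about 55%, limit read from the data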;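 also: 0% = DMSO-treated cells and 100% = wells with medium but no cells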
# Beta cell apopt = inhibitors of cytokine-induced beta cell apoptosis, primary screen, luminescence; 300,000 compounds, 0.8% hits; AID 435005, 2010; protection from apoptosis, % (no concentration beside the values); INS-1E cytokine-induced death, ATP luminescence, 48 h; percent of positive-control rescue, neutral wells zero;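 active = Every replicate reaches about 75%, or at least half do and their mean reaches it too, limit read from the data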;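 also: 0% = cytokine-treated negative control wells and 100% = positive control rescue; higher means more ATP so stronger rescue from cytokine killing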
# PAX8 reporter = inhibitors of PAX8-driven TPO luciferase reporter, primary screen, RMG-I cells, single concentration; SteadyGlo, 24 h; inhibition, % at 12.6 µM; 360,000 compounds, 1.2% hits; AID 652154, 2013;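 active = mean replicate inhibition at least 60% with every replicate also reaching 60%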;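 also: luciferase light reporting Pax8 driven TPO promoter activity; plate controls were median of neutral control wells for no effect and mitoxantrone controls for full effect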
# CSC inhib = cancer stem cell viability inhibitors, primary screen, luminescence; inhibition, % at 7.5 µM; cancer stem cell-like cells viability; 300,000 compounds, 1.1% hits; AID 2717, 2010; in the data active = inhibition above about 75%; tested in HMLE shEcad cells
# Shn3 inh set2 = reduction of Shn3 3'UTR firefly luciferase signal, primary screen, Schnurri-3 inhibitor project, cell-based, Clone20 osteoblasts, set 2; inhibition, % at 12.5 µM; 360,000 compounds, 0.52% hits; AID 588674, 2011; Clone20 osteoblast Shn3 3'UTR firefly luciferase, 24 h;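 active = mean inhibition of at least 75% with every replicate also reaching 75%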;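 also: 0% = median of neutral control wells and 100% = pilot-screen positive control compound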
# Mdm2 MdmX PPI = inhibitors of human Mdm2-MdmX association, primary screen, cell-based, luminescence, split luciferase, SaOS-2, uHTS | 330,000 compounds, 3% hits | Protein Mdm4 (Homo sapiens) + E3 ubiquitin-protein ligase Mdm2 (Homo sapiens), … | inhibition, % at 8 µM | SaOS-2 split-luciferase Mdm2/MdmX complementation | AID 485346, 2010;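 active = inhibition of at least 50% at 8 µM in the primary screen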
# * marks the source's active call; other numbers are inactive results; ? = inconclusive; / = no result shown; ! = not active in a repeat. In the library only some 4% were active in any assay of this set; here they are far more common.
SMILES,Gli-Sufu antag,Beta cell apopt,PAX8 reporter,CSC inhib,Shn3 inh set2,Mdm2 MdmX PPI
COc1ccc(S(=O)(=O)N[C@@H]2CC[C@H](CC(=O)O)O[C@H]2CO)cc1,/,/,-3,/,/,/
CN1CCN2c3ncccc3Cc3ccccc3C2C1 (stereo not drawn),5,/,-1,1,-5,21
COc1ccccc1NC(=O)N[C@H]1CC[C@@H](CCn2cc(-c3ccccc3OC)nn2)O[C@@H]1CO,/,/,-6,/,/,/
CC(=O)N[C@@H]1CC[C@@H](CC(=O)NCC2CCCCC2)O[C@H]1CO,/,/,3,/,/,/
O=C(N/N=C/c1cc([N+](=O)[O-])ccc1O)c1ccc2c(c1)OCCO2,-2,105*,-36,11,20,39
CC(C)NC(=O)N(C)C[C@H]1Oc2c(NC(=O)Nc3cccc4ccccc34)cccc2C(=O)N([C@H](C)CO)C[C@H]1C,/,/,33,/,/,/
C[C@H]1CN([C@@H](C)CO)C(=O)c2cccc(NC(=O)Nc3ccccc3)c2O[C@@H]1CN(C)CC1CC1,/,/,-22,/,/,/
CCCN1C(=O)/C(=C/c2ccc(C)s2)SC1=Nc1ccc(OC)cc1,6,2,/,16,20,10
Cc1nn(-c2ccccc2)c(N)c1Sc1ccc([N+](=O)[O-])cc1,-1,-12,-3,-1,15,-5
CC[C@@H]1CCC[C@@H](O)[C@@H](C)C(=O)O[C@H](C)[C@@H](C)C/C=C(C)/C(OC)=C\C(=O)N(C)C([C@@H](C)CC)C(=O)N(C)[C@@H](C(C)C)C(=O)N(C)[C@@H](COC)C(=O)N2CCC[C@H]2C(=O)N(C)[C@@H](C(C)C)C(=O)N2CCC[C@H]2C(=O)O1 (stereo partly drawn),/,/,88*,/,81,/
COc1ccc(-c2cn3cc(C(F)(F)F)cc(Cl)c3n2)cc1,-99,-2,-60,127*,-59,-299
O=C1NC(=Nc2ccccc2Cl)S/C1=C\c1ccc(C(=O)O)cc1,4,-5,19,-4,2,1
CC(=O)Nc1ccc(C(=O)CSc2cc(C)c3cccc(C)c3n2)cc1,21,-10,123*,10,-1,21
CCn1c(N2CCN(S(=O)(=O)c3ccc(F)cc3)CC2)nc2ccccc21,20,17,14,80*,26,11
Cc1cc(-c2ccccc2)n(-c2cc(N/N=C/c3ccccc3O)ncn2)n1,13,77*,71*,105*,89*,/
c1ccc(CN2C3=NCCCN3c3ccccc32)cc1,5,/,/,-17,-2,33
COc1ccc(NC(=O)c2cc(-c3cc(C)cc(C)c3O)n[nH]2)cc1Cl,3,14,36,99*,11,36
CC(C)CC(NC(=O)C(NC(=O)C(Cc1ccc(OCc2ccccc2)cc1)NC(=O)OC(C)(C)C)C(C)C)C(N)=O (stereo not drawn),1,-1,-19,138*,1,3
CNC(=O)C[C@H]1CC[C@H]2[C@@H](COc3ccc(NC(=O)c4cnccn4)cc3C(=O)N2C)O1,/,/,-10,/,/,/
Cc1ccc(S(=O)(=O)Nc2ccc3c(c2)C(=O)N([C@@H](C)CO)C[C@H](C)[C@@H](CN(C)C(=O)Nc2ccc(C(F)(F)F)cc2)OCCCC[C@@H](C)O3)cc1,/,/,75*,/,/,/
COc1ccc2[nH]c(-c3cccc(F)c3)cc(=O)c2c1,3,20,-6,76*,-20,49
C/C(CC(=O)NCc1ccco1)=N\NC(=O)COc1ccc(C)cc1,-5,-3,65*,-6,16,-1
O=C(/C=C/c1ccc2c(c1)OCO2)Nc1nncs1,-48,/,-85,57,-33,-24
Cc1cccc(-c2ccc(C3[C@@H]4CN(C(=O)Nc5ccc(F)cc5)C[C@H]3N4)cc2)c1 (stereo partly drawn),/,/,95*!,/,/,/
COc1ccc2nc(NN=C(C)c3ccccn3)cc(C)c2c1,79*,/,32,/,86*,/
SMILES,Gli-Sufu antag,Beta cell apopt,PAX8 reporter,CSC inhib,Shn3 inh set2,Mdm2 MdmX PPI
O=C(Nc1ccc2c(c1)OCO2)c1cc(C2CC2)on1,-82,7,-166,98*,-42,-66
COc1cc(-c2noc(C)c2C#CC2(N)CCCCC2)cc(OC)c1OC,14,-1,16,-14,-4,28
CCOc1ccc(NC(=O)CCn2ccnc2)cc1,3,/,10,/,-10,-16
COc1cccc(NC(=O)CN(C)CC(=O)Nc2ccc3c(c2)OCO3)c1,5,-2,9,-5,-14,19
COc1cc(/C=N/NC(=O)c2cc(-c3c(C)nn(-c4ccccc4)c3C)n[nH]2)ccc1O,-6,35,69*,9,-13,-50
O=C(O)c1ccc(NC2=C/C(=N/S(=O)(=O)c3ccccc3)c3ccccc3C2=O)cc1,28,/,80*,/,?,46
O=C1C2=C(NC(=S)NC2c2ccc(Cl)cc2)NC(c2ccc(Cl)cc2)N1c1ccc(Cl)cc1 (stereo not drawn),-2,-12,6,101*,-13,1
Cc1ccc(NC(=O)C2CCN(S(=O)(=O)c3ccc4c(c3)NC(=O)C(C)S4)CC2)cc1C (stereo not drawn),14,47,1,-1,88*,33
COCc1cn(CC[C@H]2CC[C@H](NC(=O)c3ccccc3)[C@H](CO)O2)nn1,/,/,-10,/,/,/
C[C@@H]1CN([C@@H](C)CO)C(=O)c2cc(NS(=O)(=O)c3ccc(F)cc3)ccc2O[C@@H](C)CCCCO[C@@H]1CN(C)Cc1ccc(C(F)(F)F)cc1,/,/,88*,/,/,/
C[C@@H]1CCCCO[C@H](CN(C)C(=O)Nc2ccccc2)[C@@H](C)CN([C@@H](C)CO)C(=O)c2cc(NS(=O)(=O)c3ccc(Cl)cc3)ccc2O1,/,/,66*,/,/,/
COc1ccc(NC(=O)Nc2ccc3c(c2)C(=O)N([C@H](C)CO)C[C@@H](C)[C@@H](CN(C)C(=O)Cc2ccccc2)OCCCC[C@H](C)O3)cc1,/,/,99*,/,/,/
Cc1ccc(C)c(NC(=S)NC(NC(=O)OCc2ccccc2)C(Cl)(Cl)Cl)c1 (stereo not drawn),9,2,/,-19,15,-5
Cc1nn(-c2ccccc2)c2nc(-c3ccncc3)cc(C(=O)NCc3ccco3)c12,1,/,16,6,7,38
CC(C)n1cnc2c(Nc3ccc(F)c(Cl)c3)nc(NCCO)nc21,14,-2,20,-5,-12,25
COc1ccccc1CNc1nc(NCc2ccccc2OC)c2sccc2n1,/,/,3,/,87*,/
Cc1nc2ccccc2c2oc(C(=O)Nc3ccc(C(C)C)cc3)cc12,20,79*,12,/,25,35
COc1ccccc1N(C(C)=O)C1=C(Cl)C(=O)c2ccccc2C1=O,/,/,117*,/,77,/
